{"source": "PubChem BioAssay", "key": {"[1]": {"experiment": "inhibitors of TNFa-induced NFkB p65 translocation, primary screen, imaging, HUVEC, MLSMR starter and 10KST1 sets (AID 438;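 active means inhibition above 20% together with a positive visual image hit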;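 further: compound added about 3h40 before a 20 min TNFalpha stimulation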)", "conditions": "HUVEC TNFa-induced p65 nuclear translocation; cell count: measured here: nuclei count (cytotoxicity indicator), at 2.08 µM; inhibition: at 2 µM, stronger effect = higher value, 0% TNFa-plus-vehicle, 100% no-TNFa wells"}, "[2]": {"experiment": "reduction of polyQ htt aggregates in cells – imaging, exon1htt(103Q)mCFP cells, high-content imaging, primary screen (AID 483;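 active means visual image review flags a hit and inhibition of aggregation exceeds 20%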;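 further: compound exposure lasted 3 days before fixation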;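 on nuclei count: percent of the per-plate median nuclei count of sample wells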)", "conditions": "exon1htt(103Q)mCFP cell line, aggregate imaging, at 2 µM; inhibition of aggregation: stronger effect = higher value; nuclei count: measured here: cell count, toxicity"}, "[3]": {"experiment": "endothelial E-selectin expression blockers – imaging, HUVEC, immunofluorescence, MLSMR starter and 10KST1 sets, primary screen (AID 487;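 active means visually confirmed hit in the image check and inhibition above 20%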;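 on inhibition: signal is fraction of cell area covered by stained E-selectin grains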;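 on nuclei count: 100% = median nuclei count of all wells on the same plate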)", "conditions": "HUVEC TNFalpha-induced E-selectin immunofluorescence imaging, at 2 µM; inhibition: stronger effect = higher value; nuclei count: measured here: cell number, toxicity"}, "[4]": {"experiment": "Primary imaging screen for DUSP6 inhibitors that restore phospho-Erk in transfected HeLa cells, chemical complementation (AID 609;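 active means compounds giving at least 50% inhibition in the cell-based MKP-3 phosphatase rescue imaging test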)", "conditions": "HeLa MKP-3 transfected, phospho-Erk imaging KS statistic, at 10 µM, cells stimulated with TPA for 15 min"}, "[5]": {"target": "Dual specificity protein phosphatase 6 (Homo sapiens) (UniProt Q16828)", "sequence (Q16828 whole entry, looked up)": "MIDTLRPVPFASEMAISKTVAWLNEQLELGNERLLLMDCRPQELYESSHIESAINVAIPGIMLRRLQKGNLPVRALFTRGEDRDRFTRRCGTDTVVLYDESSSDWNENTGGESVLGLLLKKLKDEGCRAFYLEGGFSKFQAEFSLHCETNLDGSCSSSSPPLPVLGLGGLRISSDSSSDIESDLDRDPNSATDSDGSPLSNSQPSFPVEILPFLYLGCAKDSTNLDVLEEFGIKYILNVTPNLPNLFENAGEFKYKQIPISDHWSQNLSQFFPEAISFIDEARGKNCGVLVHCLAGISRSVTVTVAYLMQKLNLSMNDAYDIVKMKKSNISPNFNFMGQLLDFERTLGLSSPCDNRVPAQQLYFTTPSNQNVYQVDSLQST", "experiment": "Primary imaging screen for DUSP6 inhibitors that restore phospho-Erk in transfected HeLa cells, chemical complementation (AID 609);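 on inhibition: phospho-Erk level distribution per well compared with pooled transfected vehicle control wells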", "conditions": "HeLa MKP-3 transfected, phospho-Erk imaging KS statistic; at 10 µM; stronger effect = higher value; cells stimulated with TPA for 15 min"}, "[6]": {"target": "Voltage-gated potassium channel subunit beta-2 (Rattus norvegicus) (UniProt P62483)", "sequence (P62483 whole entry, looked up)": "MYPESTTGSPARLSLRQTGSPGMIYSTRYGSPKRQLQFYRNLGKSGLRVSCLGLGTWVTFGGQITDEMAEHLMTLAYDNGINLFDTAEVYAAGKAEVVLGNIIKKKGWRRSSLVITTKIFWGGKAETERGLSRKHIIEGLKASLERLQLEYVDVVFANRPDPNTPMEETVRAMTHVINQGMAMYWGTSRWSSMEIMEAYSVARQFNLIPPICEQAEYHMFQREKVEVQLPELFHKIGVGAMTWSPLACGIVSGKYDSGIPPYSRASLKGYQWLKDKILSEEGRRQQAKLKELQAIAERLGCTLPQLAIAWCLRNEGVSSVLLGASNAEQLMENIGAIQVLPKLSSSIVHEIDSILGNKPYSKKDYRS", "experiment": "inhibitors of rat Kvbeta2 reductase activity – biochemical, NADPH fluorescence, primary screen (AID 622;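 active means fluorescence slope higher than the sample average by over 3 SD, cut at about -0.22 in these data, passing the limit was not always enough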;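 further: slope of raw intensity against log time taken from 70 to 1610 s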)", "conditions": "recombinant KvBeta, 4-cyanobenzaldehyde reduction, at 10 µM, stronger effect = higher value"}, "[7]": {"target": "Voltage-gated potassium channel subunit beta-2 (Rattus norvegicus) (UniProt P62483)", "experiment": "enhancers of rat Kvbeta2 NADPH turnover – biochemical, NADPH fluorescence, primary screen (AID 623;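 active means NADPH fluorescence slope more negative than the mean of all samples by about 3 SD, 99.7% confidence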;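 further: fluorescence intensity change per second fitted from 20 to 320 s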)", "conditions": "Recombinant KvBeta, NADPH fluorescence decrease slope, 10 min; at 10 µM; stronger effect = lower value"}, "[8]": {"target": "Alpha-2C adrenergic receptor (Homo sapiens) (UniProt P18825)", "sequence (P18825 whole entry, looked up)": "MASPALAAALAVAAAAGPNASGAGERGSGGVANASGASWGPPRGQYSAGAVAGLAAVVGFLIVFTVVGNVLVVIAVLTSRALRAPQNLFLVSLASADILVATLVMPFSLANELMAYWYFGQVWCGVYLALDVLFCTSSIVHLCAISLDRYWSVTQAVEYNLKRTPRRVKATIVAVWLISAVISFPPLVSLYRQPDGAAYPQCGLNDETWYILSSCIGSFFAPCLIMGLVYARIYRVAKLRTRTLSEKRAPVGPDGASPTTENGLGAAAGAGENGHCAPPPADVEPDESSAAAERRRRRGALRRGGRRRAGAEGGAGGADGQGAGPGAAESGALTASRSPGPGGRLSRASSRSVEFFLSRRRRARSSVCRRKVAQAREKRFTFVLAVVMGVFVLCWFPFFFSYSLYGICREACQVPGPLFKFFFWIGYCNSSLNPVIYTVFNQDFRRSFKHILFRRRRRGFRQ", "experiment": "compounds altering alpha2C-coupled GIRK flux – cell-based, HEK293 alpha2C/GIRK1/2, thallium flux, primary screen (AID 624);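 further: slope of fluorescence ratio to pre-addition baseline per second over 15 to 24 s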", "conditions": "thallium flux BTC fluorescence, at 10 µM, actives lie on both sides"}, "[9]": {"experiment": "inhibitors of larval lipid processing in zebrafish, primary screen, whole organism, PED6 fluorescence, gall bladder and intestine (AID 686;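 active means a full or partial loss of lipid-probe fluorescence in the fish gall bladder, intestine or both, judged by eye; inactive means no fluorescence loss, or compound toxic to the fish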;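 further: larvae 5 to 7 days old with five fish per well; signal comes from phospholipase A2 cleavage of quenched PED6 carried via bile; overnight exposure to compound and PED6 before scoring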)", "conditions": "Zebrafish larvae PED6 lipid processing, fluorescence scoring; screened at 20 µM (by protocol)"}, "[10]": {"experiment": "loss of swimming-algae plug formation – whole organism, Chlamydomonas reinhardtii, WT vs cilia-less mutant, absorbance, 96-well, primary screen (AID 463189;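 active means inhibition at or above 50% relative to wild type and mutant plate controls; inactive means inhibition below 50%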;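 further: 0% = wild type cc124 cells in DMSO and 100% = ciliumless bld1 mutant cells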)", "conditions": "Chlamydomonas reinhardtii gravitaxis, OD600 absorbance, 2 days; at 10 µM; stronger effect = higher value"}, "[11]": {"experiment": "blockers of RIG-like receptor reporter activation – cell-based, Sendai virus stimulus, luciferase, 10K MLSCN set, TLR/RLR signaling modifier project, primary screen (AID 602276;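 active means inhibition at or above 50% at 10 µM; inactive means inhibition below 50%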;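 further: firefly luciferase from ISG56 promoter only with Renilla not read in this screen; 0% = Sendai virus plus DMSO and 100% = medium plus DMSO without virus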)", "conditions": "HEK293 RL24 IRF3 luciferase reporter, at 10 µM, stronger effect = higher value"}, "[12]": {"experiment": "TLR3 IRF3 reporter activation blockers – cell-based, poly I:C stimulus, luciferase, 10K MLSCN set, primary screen (AID 602277;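 active means inhibition of the reporter signal at or above 50%; inactive means inhibition below 50%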)", "conditions": "HEK293-TLR3 RL24 IRF3 luciferase reporter, at 10 µM, stronger effect = higher value"}, "[13]": {"conditions": "measured here: cell density z-score"}, "[14]": {"conditions": "measured here: nuclear c-Myc green intensity z-score"}, "[15]": {"conditions": "measured here: nuclear pErk red intensity z-score, stronger effect = higher value"}}, "note": "The source made the active and inactive calls.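 How the source made its calls, unless noted: active means fluorescence slope after compound addition differing from the mean of all screened samples at 99.7% confidence, in either direction; inactive means the rest.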"}
{"smiles": "COc1ccc(Nc2nc(Nc3ccc(OC)cc3)nc(-n3[nH]c(=O)c(C)c3C)n2)cc1", "values": [{"measurement": "cell count", "setting": "[1]", "result": 656}, {"measurement": "inhibition", "setting": "[1]", "result": "-10.8% (inactive)"}, {"measurement": "inhibition of aggregation", "setting": "[2]", "result": "0.5% (inactive)"}, {"measurement": "nuclei count", "setting": "[2]", "result": 124, "unit": "%"}, {"measurement": "inhibition", "setting": "[3]", "result": "-17.7% (inactive)"}, {"measurement": "nuclei count", "setting": "[3]", "result": 122, "unit": "%"}, {"measurement": "z-score", "setting": "[4]; [13]", "result": -0.0693}, {"measurement": "z-score", "setting": "[4]; [14]", "result": 1.31}, {"measurement": "z-score", "setting": "[4]; [15]", "result": 0.0692}, {"measurement": "inhibition", "setting": "[5]", "result": "13.9% (inactive)"}, {"measurement": "fluorescence slope", "setting": "[6]", "result": "-0.474 (inactive)"}, {"measurement": "NADPH fluorescence slope", "setting": "[7]", "result": "-5.6e-05 (inactive)"}, {"measurement": "slope", "setting": "[8]", "result": "0.00543 (inactive)"}, {"measurement": "outcome", "setting": "[9]", "result": "inactive"}, {"measurement": "inhibition", "setting": "[10]", "result": "2.29% (inactive)"}, {"measurement": "inhibition", "setting": "[11]", "result": "22.1% (inactive)"}, {"measurement": "inhibition", "setting": "[12]", "result": "8.22% (inactive)"}]}
{"smiles": "Cc1nc(-c2coc3cc(OCC(=O)O)ccc3c2=O)cs1", "values": [{"measurement": "cell count", "setting": "[1]", "result": 642}, {"measurement": "inhibition", "setting": "[1]", "result": "-9% (inactive)"}, {"measurement": "inhibition of aggregation", "setting": "[2]", "result": "16.4% (inactive)"}, {"measurement": "nuclei count", "setting": "[2]", "result": 100, "unit": "%"}, {"measurement": "inhibition", "setting": "[3]", "result": "-136% (inactive)"}, {"measurement": "nuclei count", "setting": "[3]", "result": 114, "unit": "%"}, {"measurement": "z-score", "setting": "[4]; [13]", "result": -0.205}, {"measurement": "z-score", "setting": "[4]; [14]", "result": 0.979}, {"measurement": "z-score", "setting": "[4]; [15]", "result": 0.055}, {"measurement": "inhibition", "setting": "[5]", "result": "11.9% (inactive)"}, {"measurement": "fluorescence slope", "setting": "[6]", "result": "-0.552 (inactive)"}, {"measurement": "NADPH fluorescence slope", "setting": "[7]", "result": "-4.6e-05 (inactive)"}, {"measurement": "slope", "setting": "[8]", "result": "0.00509 (inactive)"}, {"measurement": "outcome", "setting": "[9]", "result": "inactive"}, {"measurement": "inhibition", "setting": "[10]", "result": "29.5% (inactive)"}, {"measurement": "inhibition", "setting": "[11]", "result": "20.3% (inactive)"}, {"measurement": "inhibition", "setting": "[12]", "result": "15.4% (inactive)"}]}
{"smiles": "NC(Cc1ccc(Oc2ccc(O)cc2)cc1)C(=O)O", "note": "(stereo unspecified)", "values": [{"measurement": "cell count", "setting": "[1]", "result": 563}, {"measurement": "inhibition", "setting": "[1]", "result": "-6.8% (inactive)"}, {"measurement": "inhibition of aggregation", "setting": "[2]", "result": "-8.1% (inactive)"}, {"measurement": "nuclei count", "setting": "[2]", "result": 103, "unit": "%"}, {"measurement": "inhibition", "setting": "[3]", "result": "-19.7% (inactive)"}, {"measurement": "nuclei count", "setting": "[3]", "result": 103, "unit": "%"}, {"measurement": "z-score", "setting": "[4]; [13]", "result": -0.271}, {"measurement": "z-score", "setting": "[4]; [14]", "result": -1.56}, {"measurement": "z-score", "setting": "[4]; [15]", "result": -0.79}, {"measurement": "inhibition", "setting": "[5]", "result": "3.45% (inactive)"}, {"measurement": "fluorescence slope", "setting": "[6]", "result": "-0.495 (inactive)"}, {"measurement": "NADPH fluorescence slope", "setting": "[7]", "result": "-5.7e-05 (inactive)"}, {"measurement": "slope", "setting": "[8]", "result": "0.00414 (inactive)"}, {"measurement": "outcome", "setting": "[9]", "result": "inactive"}, {"measurement": "inhibition", "setting": "[10]", "result": "-4.82% (inactive)"}, {"measurement": "inhibition", "setting": "[11]", "result": "11.4% (inactive)"}, {"measurement": "inhibition", "setting": "[12]", "result": "24.4% (inactive)"}]}
